Among all 54,000 compounds or so, about 120 (0.22%) were called active. Not shown: some 8% with an inconclusive outcome. The sample holds actives, similar compounds and a random draw of the others, so the mix is not that of the screen. The call rests on the fitted dose curve; in most records, active means well fitted inhibition curve with a large enough effect; inconclusive means small, poorly fitted or top-dose-only effect, or effect the other way; inactive means flat fitted curve, though single readings scatter.
target: Fumarate hydratase, mitochondrial (Homo sapiens) (UniProt P07954); test: Identification of activators of human fumarate hydratase by quantitative high-throughput screening; conditions: FH coupled MDH/diaphorase resazurin fluorescence, 15 min; series mostly up to 79.9 µM; activity change, negative = inhibition: at the top concentration; further: the screen sought activators but most active calls are inhibition curves; nearly all actives have a fitted effect of over 45% in size
From the text: Fumarate hydratase (FH) is a metabolic enzyme that is part of the Krebs-cycle, and reversibly catalyzes the hydration of fumarate to malate. Mutations of the FH gene have been associated with fumarate hydratase deficiency (FHD), hereditary leiomyomatosis, renal cell cancer (HLRCC), and other diseases. Currently there are no high-quality small molecule probes for studying human fumarate hydratase. To address this, we developed a quantitative high throughput screening (qHTS) FH assay and screened a total of 57,037 compounds in dose-response. While no inhibitors of FH were confirmed, a series of phenyl-pyrrolo-pyrimidine-diones (12 compounds) were identified as activators of human fumarate hydratase. […] The binding of two compounds from the series to human fumarate hydratase was confirmed by microscale thermophoresis. The low hit rate in this screening campaign confirmed that FH is a "tough target" to modulate, and the small molecule activators of human fumarate hydratase reported here may serve as a starting point for further optimization and development into cellular probes of human FH and potential drug candidates.
For primary high-throughput screen, 3 ul of FH solution (containing 13.33nM human fumarate hydratase, 13.33IU/ml malic dehydrogenase, 0.2mM NAD, 0.067mg/ml diaphorase and 0.067mM resazurin in the assay buffer (50 mM Tris pH 8.0, 5 mM MgCl2, 0.01% Brij 3) was dispensed into each well in a black solid bottom 1536-well assay plate (Greiner Bio-One) using a BioRAPTR FRD dispenser (Beckman Coulter, Brea, CA). A 1536-well pintool dispenser outfitted with 20 nl pins (Wako Automation, San Diego, CA) was used to transfer 20 nL of DMSO-solubilized compound (Cherrypick plates) to each 1536-well assay plate. Each compound was screened at five concentrations: 15 nM, 151 nM, 1.5 uM, 15.4 uM, 76.9 uM. Following compound transfer, plates were incubated in room temperature for 10 minutes. 1 uL of substrate solution containing fumaric acid (160 uM) was dispensed via BioRAPTR FRD to initiate the reaction. Plates were immediately transferred to a ViewLux microplate imager (PerkinElmer, Waltham, MA), and any resulting resorufin fluorescence was measured (exitation/emission, 525/598 nm) at 0 and 15 minutes. The exposure time is 1 second. Fluorescence from each well was normalized using enzyme-free and DMSO-treated control wells on each plate, and changes in fluorescence (delta RFU) were calculated using the difference in fluorescent signal for each well at 15 minutes versus 0 minutes.
On the % scale 0 is the no-effect control and ±100 the full control effect.

Fumarate hydratase, mitochondrial (Homo sapiens), sequence (P07954 whole entry, looked up): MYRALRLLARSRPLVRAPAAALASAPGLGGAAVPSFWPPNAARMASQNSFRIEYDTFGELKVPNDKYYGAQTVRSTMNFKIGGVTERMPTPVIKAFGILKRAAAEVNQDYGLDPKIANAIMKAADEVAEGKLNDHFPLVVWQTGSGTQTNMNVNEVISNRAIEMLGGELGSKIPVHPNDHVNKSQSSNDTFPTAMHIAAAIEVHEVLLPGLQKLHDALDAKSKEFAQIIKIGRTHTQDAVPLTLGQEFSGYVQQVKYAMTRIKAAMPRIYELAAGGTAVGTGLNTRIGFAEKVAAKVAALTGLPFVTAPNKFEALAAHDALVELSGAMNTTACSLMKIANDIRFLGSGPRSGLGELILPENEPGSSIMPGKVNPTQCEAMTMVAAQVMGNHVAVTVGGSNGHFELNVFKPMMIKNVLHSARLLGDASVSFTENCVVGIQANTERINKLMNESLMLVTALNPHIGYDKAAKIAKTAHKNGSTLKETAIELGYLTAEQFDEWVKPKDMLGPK

Activity change, negative = inhibition, inactive:
CNC(=O)c1ccccc1Nc1nc(Nc2ccc3c(c2OC)CCC[C@@H](N2CCN(CCO)CC2)C3)ncc1Cl -3.28%
C=C1C2(CCC(=O)OC2(C)C)CC(OC(=O)/C(C)=C/C)C2(C)C13OC14C(=O)OC(C)(C(=O)C12C(=O)OC4C)C3OC(C)=O (stereo not drawn) 6.23% [at 20.6 µM]
CC(=O)Nc1c(C)nn(-c2ccccc2)c1N1CCC(C(=O)Nc2cc(Cl)ccc2C)CC1 1.23%
COc1ccc(-c2cn3c(n2)sc2cc(C(=O)Nc4ccccc4F)ccc23)cc1 -11.3%
CC(C)CC(c1c(O)c(C=O)c(O)c(C=O)c1O)C1CCC(C)(O)C2CC(C(C)(C)O)CCC12C (stereo not drawn) -6.01% [at 53.3 µM]
COc1cc(C2c3cc(O)c(OC)cc3CC(CO)C2CO)ccc1O (stereo not drawn) -1.89% [at 53.3 µM]
Cc1cccc(N2CCN(C(=O)Cn3ncc4c5ccccc5n(C)c4c3=O)CC2C)c1 (stereo not drawn) -11.6%
Cc1cc(Br)ccc1NC(=O)Cn1cnc2sc(C)c(S(=O)(=O)N3CCN(C)CC3)c2c1=O 3.35%
O=C(OC1CN2CCC1CC2)N1CCc2ccccc2C1c1ccccc1 (stereo not drawn) 2.64%
O=c1[nH]c2ccc(C#CCN3CCC(Cc4ccccc4)CC3)cc2[nH]1 -15.1%
COc1ccc(NC(=O)c2ccc3nc(CCc4ccccc4)oc3c2)c(OC)c1 -4.07%
COc1ccc(NC(=O)C(c2ccccc2)N2Cc3ccccc3C2=O)cc1 (stereo not drawn) -21.3%
CCc1cc2c(cc3c(=O)n(CC(=O)NCCc4ccc(OC)c(OC)c4)ncn32)s1 1.09%
Cc1cc2c(cc1S(=O)(=O)CCC(=O)NCc1ccccc1)OCC(=O)N2 -2.14%
CCOc1ccccc1NC(=O)Cn1c2ncccc2c(=O)n1-c1ccc(C)c(C)c1 -3.35%
CCOc1ccc(NC(=O)CC2C(=O)N(c3cccc(OC)c3)C(=O)N2C2CCCCC2)cc1 (stereo not drawn) -21.2%
C/C=C(\C)C1C(C)=CC2CCC(OS(=O)(=O)O)C(C)C2C1/C=C/C=C/C(=O)O (stereo not drawn) -1.4% [at 53.3 µM]
CC(CNC(=O)c1nnc(Cc2cccc(F)c2)o1)c1ccccc1 (stereo not drawn) -6.76%
CN(C)c1cccc(Oc2cnc(Nc3cccc(O)c3)nc2)c1 -7.76%
CC1CN(C(=O)N2CCC(C(=O)NCc3ccco3)CC2)c2cc(Cl)ccc2O1 (stereo not drawn) 2.28%
CCOc1ccc(CNC(=O)c2cc(-c3ccc(Cl)s3)nc3ccccc23)cc1 12.2%
CC1(C)CC[C@]2(C(=O)O)CC[C@]3(C)C(=CCC4[C@@]5(C)C[C@H](O)[C@H](O[C@@H]6OC[C@H](O)[C@H](O)[C@H]6O)[C@@](C)(CO)C5CC[C@]43C)[C@@H]2C1 (stereo partly drawn) 2.9% [at 20.6 µM]
CC(C)C(=O)Nc1nc2c(s1)CC(C(C)(C)C)CC2 (stereo not drawn) -26%
COC(=O)c1cc(Cl)c(NC(C)=O)cc1OC -1% [at 53.3 µM]
CCCN(C(=O)Cn1ncc2c([nH]c3ccc(C)cc32)c1=O)c1ccccc1C -18%
COc1ccccc1NC(=O)CSc1oc(-c2ccco2)nc1S(=O)(=O)c1ccc(Br)cc1 -21.2%
CC(=O)OC1CCC2(C)C(CCC3(C)C2CC=C2C4CC(C)(C)CCC4(C)CCC23C)C1(C)C(=O)O (stereo not drawn) -22% [at 53.3 µM]
COC(=O)c1[nH]c(=O)c2ccccc2c1-c1ccc[nH]1 1.76%
Cc1ccc(S(=O)(=O)N2CCC(C(=O)Nc3cc(C)ccc3C)CC2)cc1 -35.1%
C/C=C(\C)C(=O)OC1C=C(C)CC(OC(=O)c2ccc(O)cc2)C2C1(C)CCC2(O)C(C)C (stereo not drawn) -1.59% [at 53.3 µM]
Cc1nc2c(C(F)(F)F)cccc2nc1-c1ccc(-c2cccc(S(C)(=O)=O)c2)cc1 0.357%
CC1CC2C3CCC4=CC(=O)C=C[C@]4(C)[C@@]3(F)[C@@H](O)C[C@]2(C)[C@@]1(O)C(=O)CO (stereo partly drawn)
COc1ccc(NC(=O)CCN2CCN(CCO)CC2)cc1 9.05%
CC/C=C\CC1C(=O)C=CC1(CCCCCCCC(=O)O)OC(C)=O (stereo not drawn) -0.917% [at 53.3 µM]
CC1CCC2C(C(=O)O)=CC3C(O)C(C)(C)CC123 (stereo not drawn) 3.29%
Clc1ccc2ncc(-c3cccc(NC4CCNCC4)n3)n2c1 5.21%
O=C(Nc1ccc2nc(SCC(=O)N3CCCc4ccccc43)sc2c1)c1ccc(Cl)cc1 -13.7%
Cc1cc(C)c(-n2cc(C)c3c(Cl)nc(C)nc32)c(C)c1 -2.66%
COc1ccccc1CNc1nc2ccc(Cl)cc2n2cnnc12 -12.9%
Fc1ccc(-c2nc(-c3ccccc3F)[nH]c2-c2ccncc2)cc1 -0.997%
Cc1ccc(S(=O)(=O)NCc2nc3nc(C)cc(C)n3n2)cc1 -12.1%
CCC(=O)N[C@@H]1Cc2ccccc2[C@H](c2ccccc2)C1 1.26%
C/C=C/C1=CC2=CC(=O)C(C)(O)C(OC(=O)c3c(C)cc(O)cc3O)C2CO1 (stereo not drawn) -4.08% [at 53.3 µM]
NC(=O)c1cnc(NCCc2ccc(O)c(Cl)c2)nc1NCc1ccccc1 -22.4%
COc1ccc(Cn2ccnc2SCC(=O)Nc2ccc3c(c2)OCO3)cc1 -2.17%
COC(=O)C1=CO[C@@H](O[C@@H]2O[C@H](CO)[C@@H](O)[C@H](O)[C@H]2O)[C@@H]2[C@@H](C(=O)O)CC[C@H]12 0.0483% [at 53.3 µM]
CC(C)C1=CC2C(CC[C@]2(C)O)[C@](C)(O)CC1 (stereo partly drawn) -0.171%
COc1ccc(Cn2c(=O)n(-c3ccccc3C)c(=O)c3c4c(sc32)CN(C(C)=O)CC4)cc1 -3.96%
C[C@@H]1[C@H](O)[C@@H]2OC(=O)C3=C2[C@H](CCC3)[C@@]12C[C@@H](c1ccoc1)OC2=O 1.74% [at 53.3 µM]
Cc1ccc(-c2nnc3c4ccccc4c(C)nn23)cc1NC(=O)c1cccc(Br)c1 3.86%
O=C(CN1C(=O)COc2ccc(S(=O)(=O)N3CCOCC3)cc21)N1CCN(c2cccc(Cl)c2)CC1 -5.4%
C[C@H]1COCCN1c1cc(C2(S(=O)(=O)C3CC3)CC2)nc(-c2ccc(NC(=S)NCCO)cc2)n1 -2.67%
COc1cccc(N=C2SC(C(=O)Nc3cccc(Cl)c3)CC(=O)N2C)c1 (stereo not drawn) -17%
